# Several values for one entry are separate records, joined by “and”; a condition that tells them apart may be missing. Identical values can stand only once. Inconclusive results are not listed. Entries that show only a call come without a potency. Unmarked numbers belong to inactive results. Activity calls are given as the source filed them. Calls follow the shape of the dose curve; as a rule, active = well fitted curve in the direction sought with a large enough effect; inconclusive = small, poorly fitted or top-dose-only effect, or another doubt; inactive = no such curve, though single readings can be large; an effect the other way counts as inactive or inconclusive.
# Assays:
# [1] = Viability qHTS for spleen associated tyrosine kinase inhibitor (SYKi) drug resistant MV4-11 cells (AID 1963824); also: nearly all actives have a fitted effect of over 35% in size
# Outline: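 SYK-inhibitor-resistant MV4-11 AML cells were seeded at 500 per well onto compound and cultured 72 hours (37 °C, 5% CO2). CellTiter-Glo was then added, and after 10 min at room temperature, luminescence gave viability.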
# [2] = Quantitative highthroughput screen to assess conditional lethalithy of NOMO1 cells grown in RPMI1640 with untreated serum (RPMI+s) (AID 1963876); also: nearly all actives have a fitted effect of over 35% in size
# Outline: (§1)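 Each medium arm—HPLM with 10% dialyzed FBS, or RPMI1640 with 5 mM glucose and 10% untreated or dialyzed FBS—was screened against an 11-point, 3-fold compound titration for 48 h at 37 °C, with CellTiter-Glo luminescence as endpoint.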
# [3] = Quantitative highthroughput screen to assess conditional lethalithy of NOMO1 cells grown in RPMI1640 with dialyzed fetal bovine serum (RPMI+ds) (AID 1963877); also: nearly all actives have a fitted effect of over 30% in size; as to Viability: series mostly up to about 46 µM
# Outline: as §1
# [4] = Quantitative highthroughput screen to assess conditional lethalithy of NOMO1 cells grown in Human Plasma-Like Medium with dialyzed fetal bovine serum (HPLM+ds) (AID 1963878); also: nearly all actives have a fitted effect of over 35% in size
# Outline: as §1
# [5] = Quantitative highthroughput screen to assess conditional lethalithy of P12 Ichikawa cells grown in Human Plasma-Like Medium with dialyzed fetal bovine serum (HPLM+ds) (AID 1963879); details: Potency: viability; also: nearly all actives have a fitted effect of over 35% in size; as to Viability: series mostly up to about 46 µM
# Outline: as §1
# [6] = Quantitative highthroughput screen to assess conditional lethalithy of P12 Ichikawa cells grown in RPMI1640 with dialyzed fetal bovine serum (RPMI+ds) (AID 1963880); details: Potency: P12-Ichikawa viability; also: nearly all actives have a fitted effect of over 35% in size
# Outline: as §1
# [7] = Quantitative highthroughput screen to assess conditional lethalithy of P12 Ichikawa cells grown in RPMI1640 with untreated serum (RPMI+s) (AID 1963881); details: Potency: viability; also: nearly all actives have a fitted effect of over 35% in size; as to Viability: series mostly up to about 46 µM
# Outline: as §1
# [8] = Quantitative highthroughput screen to assess conditional lethalithy of SEM cells grown in Human Plasma-Like Medium with dialyzed fetal bovine serum (HPLM+ds) (AID 1963882); also: nearly all actives have a fitted effect of over 35% in size; as to Viability: series mostly up to about 46 µM
# Outline: as §1
# [9] = Quantitative highthroughput screen to assess conditional lethalithy of SEM cells grown in RPMI1640 with unreated serum (RPMI+s) (AID 1963883); also: nearly all actives have a fitted effect of over 35% in size
# Outline: as §1
# [10] = Quantitative highthroughput screen to assess conditional lethalithy of SEM cells grown in RPMI1640 with dialyzed fetal bovine serum (RPMI+ds) (AID 1963884); also: nearly all actives have a fitted effect of over 35% in size; as to Viability: series mostly up to about 46 µM
# Outline: as §1
# [11] = Cellular viability qHTS for adrenocortical cancer (ACC) cell line SW-13 (AID 1963989); details: SW-13 ACC cells viability, CellTiter-Glo, 48 h; activity (max response): hits give low values; also: nearly all actives have a fitted effect of over 65% in size;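 as to activity (max response): cells grown in serum-free medium with ITS supplement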
# Outline: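 Viability was read as CellTiter-Glo luminescence after 48 h compound treatment (up to 46 uM final) of SW-13 cells grown serum-free; titration curves were fit with a four-parameter logistic model to give IC50 and efficacy.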
# [12] = Cellular viability qHTS for adrenocortical cancer (ACC) cell line NCI-H295R (AID 1963990); also: nearly all actives have a fitted effect of over 60% in size
# Outline: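 CellTiter-Glo ATP luminescence, read 48 h after compound addition, measured viability of NCI-H295R adrenocortical cells grown serum-free with ITS. Final concentrations spanned up to 46 uM. Data normalized to DMSO and doxorubicin, fitted for IC50 and maximal response.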
# Potency is read from the fitted curve at half-maximal effect.
smiles,measurement,setting,value
C=C1C(=O)OC[C@@H]1C/C=C(\C)CC1CC(C)C(=O)O1 (stereo not given in full),Potency,[1],13 µM (active)
COc1cc(O)c2c(c1)/C=C/C[C@H](O)[C@H](O)C(=O)/C=C\C[C@H](C)OC2=O,Potency,[1],0.259 µM (active)
CC(C)CC(=O)n1cc(C(N)=O)c(=O)cc1C(O)c1ccccc1 (stereo not given),Potency,[1],inactive
C/C=C/C=C/C(=O)O[C@@H]1C=C2COC(=O)[C@]2(O)[C@@]2(C)CCCC(C)(C)[C@H]12,Potency,[1],16.1 µM (active)
CC(=O)O[C@@H]1[C@@H](OC(C)=O)[C@H](C)O[C@@H](O[C@H]2[C@@H]3C=CO[C@@H](O[C@@H]4O[C@H](CO)[C@@H](O)[C@H](O)[C@H]4O)[C@@H]3[C@@]3(CO)O[C@@H]23)[C@@H]1OC(=O)/C=C/c1ccccc1,Potency,[1],6.11 µM (active)
CCCCC(CC)CN=C(N)NC(N)=NCCCCCCN=C(N)NC(N)=NCC(CC)CCCC (stereo not given),Potency,[1],2.66 µM (active)
O=C(/C=C/c1nc2ccccc2[nH]1)c1c(-c2ccccc2)c2cc(Cl)ccc2[nH]c1=O,Potency,[1],0.291 µM (active)
COc1cc(N2CCOCC2)ccc1Nc1ncc(F)c(Nc2ccccc2NS(C)(=O)=O)n1,Potency,[1],2.59 µM (active)
C=C1CC/C=C(/CO)C(=O)C[C@@H]2[C@@H]1CC2(C)C,Potency,[1],inactive
NC(N)=NC(=O)c1cnn(-c2cccc3ncccc23)c1C1CC1,Potency,[1],3.26 µM (active)
CC(=O)O[C@@H]1[C@H](O[C@@H]2OC[C@](O)(CO)[C@H]2O)[C@@H](O[C@@H]2O[C@@H](C)[C@H](O)[C@@H](O)[C@H]2O)[C@H](OC(=O)[C@]23CCC(C)(C)C[C@H]2C2=CCC4[C@@]5(C)C[C@H](O)[C@H](O[C@@H]6O[C@H](C(=O)O)[C@@H](O)[C@H](O)[C@H]6O)[C@@](C)(C(=O)O)C5CC[C@@]4(C)[C@]2(C)CC3)O[C@@H]1C (stereo not given in full),"viability, % of control",[1],107% [at 9.25 µM]
COC(=O)[C@]1(Cc2ccc(O)c(CC=C(C)C)c2)OC(=O)C(O)=C1c1ccc(O)cc1,Potency,[1],8.93 µM (active)
COC(=O)CC(O)C1OC(c2ccccc2)C(O)C1O (stereo not given),Potency,[1],inactive
Cc1cc2occ(CN(C)CCN(C)Cc3cn(-c4cccc(C(F)(F)F)c4)c4ccccc34)c(=O)c2cc1C,Potency,[1],4.61 µM (active)
C=C(C)[C@@]1(O)C[C@@]2(C)C(=CC1=O)CC[C@@H](O)[C@@H]2C,Potency,[1],inactive
CCOc1ccc(-n2c(C(C)N(Cc3cccnc3)C(=O)Cc3ccc(F)c(C(F)(F)F)c3)nc3ncccc3c2=O)cc1 (stereo not given),Potency,[1],16.4 µM (active)
C=C1C[C@]23C[C@H]1CC[C@H]2[C@]1(C)CCC[C@@]2(CO)C(=O)O[C@H]([C@H]21)[C@@H]3O,Potency,[1],inactive
CC(=O)O[C@@H]1C=C2[C@H](CC[C@@]3(C)[C@@]2(O)CC[C@H]2Cc4c([nH]c5ccccc45)[C@@]23C)O[C@@H]1C(C)(C)O,Potency,[1],8.93 µM (active)
O=C(/C=C/c1ccc(O)cc1)OC[C@@]1(O)C=C[C@@H]2C(C(=O)O)=CO[C@@H](O[C@@H]3O[C@H](CO)[C@@H](O)[C@H](O)[C@H]3O)[C@@H]21,Potency,[1],inactive
COc1c(C)c2c(c(O)c1C/C=C(\C)CC/C=C(\C)CCC(=O)O)C(=O)OC2,Potency,[1],inactive
CCCCNc1ccc(-c2ccc(CN3CCOCC3)cn2)c(NC2CCC(O)CC2)c1 (stereo not given),Potency,[1],0.0502 µM (active)
CNS(=O)(=O)Nc1nccc(Cc2c(C)c3ccc(Oc4ncccn4)cc3oc2=O)c1F,Potency,[1],0.59 µM (active)
O=C(O)Cc1cn([C@@H]2OC[C@@H](O[C@@H]3O[C@H](CO)[C@@H](O)[C@H](O)[C@H]3O)[C@H](O)[C@H]2O[C@@H]2O[C@H](CO)[C@@H](O)[C@H](O)[C@H]2O)c2ccccc12,Potency,[1],inactive
CCC(CC)C(=O)OC12C(OC(=O)C(C)C)C(C)C3(O)C(C=C(CO)CC4(O)C(=O)C(C)=CC43)C1C2(C)C (stereo not given),Potency,[1],0.01 µM (active)
O=C(Nc1ccc(Cl)cc1)Nc1cccc(-c2cccc(N3CCCC3)n2)c1,Potency,[1],14.6 µM (active)
CC(=O)OC12CC(C)C(O)C1/C=C(/COC1OC(CO)C(O)C(O)C1O)CCC1C(/C=C(\C)C2=O)C1(C)C (stereo not given),Potency,[1],inactive
CCOC(=O)N1CCC(=C2c3ccc(Cl)cc3CCc3cccnc32)CC1,Potency,[1],8.41 µM (active)
same,Potency,[2],inactive
same,Potency,[3],inactive
same,Potency,[4],inactive
same,Potency,[5],inactive
same,Potency,[6],inactive
same,Potency,[7],inactive
same,Potency,[8],inactive
same,Potency,[9],inactive
same,Potency,[10],11800 nM (active)
same,Potency,[11],4.61 µM (active)
COc1cc(C[C@@H](CO)[C@H](CO)Cc2ccc(O)c(OC)c2)ccc1O,Potency,[1],inactive
same,Potency,[2],inactive
same,Potency,[3],inactive
same,Potency,[4],inactive
same,Potency,[5],inactive
same,Potency,[6],inactive
same,Potency,[7],inactive
same,Potency,[8],inactive
same,Potency,[9],inactive
same,Potency,[10],inactive
same,activity (max response),[11],-8.41%
same,Potency,[12],inactive
O=C(O)c1cc(O)c2c(c1)C(=O)c1cccc(O)c1C2=O,Potency,[1],23.5 µM (active)
same,Potency,[2],inactive
same,Potency,[3],inactive
same,Potency,[4],inactive
same,Potency,[5],inactive
same,Potency,[6],inactive
same,Potency,[7],inactive
same,Potency,[8],inactive
same,Potency,[9],inactive
same,Potency,[10],inactive
same,activity (max response),[11],1.15%
same,Potency,[12],inactive
CC1CCN(c2cc(N3CCN(C)CC3)ccc2NC(=O)c2cc(C#N)c[nH]2)CC1,Potency,[1],11.8 µM (active)
same,Potency,[2],inactive
same,Potency,[3],inactive
same,Potency,[4],inactive
same,Potency,[5],inactive
same,Potency,[6],inactive
same,Potency,[7],inactive
same,Potency,[8],inactive
same,Potency,[9],inactive
same,Potency,[10],inactive
same,activity (max response),[11],-21.1%
same,Potency,[12],inactive
CC(C)Oc1ccc2c(=O)c(-c3ccccc3)coc2c1,Potency,[1],10.6 µM (active)
same,Potency,[2],inactive
same,Potency,[3],inactive
same,Potency,[4],inactive
same,Potency,[5],inactive
same,Potency,[6],inactive
same,Potency,[7],inactive
same,Potency,[8],inactive
same,Potency,[9],inactive
same,activity (max response),[11],-5.36% and 3.78%
Cc1cc2cc3c(C)cc(=O)oc3c(C)c2o1,Potency,[1],inactive
same,Potency,[2],inactive
same,Potency,[3],inactive
same,Potency,[4],inactive
same,Potency,[5],inactive
same,Potency,[6],inactive
same,Potency,[7],inactive
same,Potency,[8],inactive
same,Potency,[9],inactive
same,Potency,[10],inactive
same,Potency,[12],inactive
Cc1cc(Nc2ncc3c(n2)N(C)C(=O)N(c2cc(NC(=O)c4cccc(C(F)(F)F)c4)ccc2C)C3)n(C)n1,Potency,[1],0.0295 µM (active)
same,Potency,[2],1.66 µM (active)
same,Potency,[3],1.18 µM (active)
same,Potency,[4],1.18 µM (active)
same,Potency,[5],16.6 µM (active)
same,Potency,[6],11.8 µM (active)
same,Potency,[7],5.9 µM (active)
same,Potency,[8],469 nM (active)
same,Potency,[9],372 nM (active)
same,Potency,[10],372 nM (active)
same,Potency,[12],1.26 µM (active)
CN(CCOc1ccc(CC2SC(=O)NC2=O)cc1)c1ccccn1 (stereo not given),Potency,[1],13.3 µM (active)
same,Potency,[2],inactive
same,Potency,[3],inactive
same,Potency,[4],inactive
same,Potency,[5],inactive
same,Potency,[6],inactive
same,Potency,[7],inactive
same,Potency,[8],inactive
same,Potency,[9],inactive
same,Potency,[10],inactive
same,activity (max response),[11],-2.77% and -12.8%
same,Potency,[12],inactive
Cc1ccc(C(=O)Nc2ccc(Oc3cc4cnn(C)c4cc3-c3cn[nH]c3)c(F)c2)c(=O)n1-c1ccc(F)cc1,Potency,[1],0.0047 µM (active)
same,Potency,[2],8.31 µM (active)
same,Potency,[3],9.33 µM (active)
same,Potency,[4],7.41 µM (active)
same,Potency,[5],6.6 µM (active)
same,Potency,[6],7.41 µM (active)
same,Potency,[7],6.6 µM (active)
same,Potency,[8],295 nM (active)
same,Potency,[9],467 nM (active)
same,Potency,[10],234 nM (active)
same,activity (max response),[11],-20.9%
O=C(O)c1nc(=O)[nH]c(=O)[nH]1,Potency,[1],inactive
same,Potency,[2],inactive
same,Potency,[3],inactive
same,Potency,[4],inactive
same,Potency,[5],inactive
same,Potency,[6],inactive
same,Potency,[7],inactive
same,Potency,[8],inactive
same,Potency,[9],inactive
same,Potency,[10],inactive
same,Potency,[12],inactive
C[C@@]12O[C@@H](C[C@]1(O)CO)n1c3ccccc3c3c4c(c5c6ccccc6n2c5c31)CNC4=O,Potency,[1],0.0074 µM (active)
same,Potency,[2],1.32 µM (active)
same,Potency,[3],1.32 µM (active)
same,Potency,[4],0.833 µM (active)
same,Potency,[5],0.935 µM (active)
same,Potency,[6],0.833 µM (active)
same,Potency,[7],0.662 µM (active)
same,Potency,[8],166 nM (active)
same,Potency,[9],46.9 nM (active)
same,Potency,[10],105 nM (active)
same,Potency,[11],2.82 µM (active)
same,Potency,[12],3.98 µM (active)
O=C(Nc1nc2ccccc2n1CCN1CCOCC1)c1cccc([N+](=O)[O-])c1,Potency,[1],2.63 µM (active)
same,Potency,[2],inactive
same,Potency,[3],inactive
same,Potency,[4],inactive
same,Potency,[5],inactive
same,Potency,[6],inactive
same,Potency,[7],inactive
same,Potency,[8],inactive
same,Potency,[9],inactive
same,Potency,[10],inactive
same,activity (max response),[11],3.94%
same,Potency,[12],inactive
Nc1ncnc2ccccc12,Potency,[1],inactive
same,Potency,[2],inactive
same,Potency,[3],inactive
same,Potency,[4],inactive
same,Potency,[5],inactive
same,Potency,[6],inactive
same,Potency,[7],inactive
same,Potency,[8],inactive
same,Potency,[9],inactive
same,Potency,[10],inactive
same,activity (max response),[11],12%
same,Potency,[12],inactive
